PNC assembly inh = High Content Assay for Compounds that inhibit the Assembly of the Perinucleolar Compartment. PC3M PTB-GFP, PNC prevalence imaging, 16 h; active compounds read low. 140,000 tested, 3.1% active. activity change (PNC), negative = inhibition, % at 10 µM;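 active = readout at or below -70, meaning at least 70% loss of cells showing the perinucleolar compartment, a nuclear body marking cancer cells; inconclusive = readout between -30 and a set limit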;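 note: plate controls were DMSO wells for no effect and camptothecin positive control wells for full effect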
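PC3M cells stably expressing PTB-GFP, 750–1000 cells/well, treated 16 h at 37 °C with compound (23 nl of library stock), in duplicate. After paraformaldehyde fixation and Hoechst stain, imaged at 20x; PNC prevalence scored by image analysis.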
HttQ103 aggreg = qHTS Multiplex Assay to Identify Dual Action Probes in a Cell Model of Huntington: Aggregate Formation (GFP); PC12 HttQ103-GFP aggregates, Acumen cytometry, 40 h; Potency, µM (top dose mostly 46.1 µM), for inactives: at the top dose activity change, negative = inhibition, actives largely listed as inhibitors; 220,000 tested, 1.1% active; note: potency is the fitted concentration of half-maximal effect; % is set by controls: 0 for no effect and ±100 for the full control effect; nearly all actives have a fitted effect of over 60% in size
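Ecdysone-promoter PC12 model expressing HTT exon 1 Q103 fused to GFP, induced by tebufenozide at 100 nM final. Compounds titrated; aggregates sized 1–25 µm scored on a 488 nm laser cytometer.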
HTT ATP protect = qHTS Multiplex Assay to Identify Dual Action Probes in a Cell Model of Huntington: Cytoprotection (ATP) | AID 1471, 2008 | 230,000 tested, 0.14% active | PC12 HTT-Q103 induced, cytoprotection, ATP luminescence, 40 h | Potency, µM (top dose mostly 56.4 µM), without a hit: cytoprotection (ATP increase), most hits filed as activators; note: potency is the fitted concentration of half-maximal effect; % of control where 0% means no effect; nearly all actives have a fitted effect of over 45% in size
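Stable PC12 Q103-GFP cells in serum-supplemented, phenol red-free DMEM; induction by tebufenozide at 100 nM final; compound dose series; cell viability quantified luminescently from ATP.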
* marks the source's active call; other numbers are inactive results; ? = inconclusive; · = no result given; [ ] = dose if it differs, or a comment. The entries come from a sample that favours hits as a whole. Unless noted, calls come from the whole dose curve; as a rule, active = well fitted curve in the direction sought with a large enough effect; inconclusive = small, poorly fitted or top-dose-only effect, or another doubt; inactive = no such curve, though single readings can be large; an effect the other way counts as inactive or inconclusive.

SMILES | PNC assembly inh | HttQ103 aggreg | HTT ATP protect
C(#Cc1ccccc1)C[N+]1(CC#Cc2ccccc2)CCCCC1 | · | -31%[9.22 µM] | -44%[10 µM]
Cc1ccc(C)n1NC(=O)c1cccs1 | -117* | ? | 1%
CC(NC(=O)/C=C/c1ccc(Br)cc1)c1ccccc1 (configuration not stated) | -84* | -8% | 2%[10 µM]
COc1ccc(C2Sc3nncn3N2Cc2ccc(C#N)cc2)cc1 (configuration not stated) | 15 | 23% | -5%
N/C(=N\OC(=O)c1ccc([N+](=O)[O-])cc1)c1cccnc1 | 19 | 12% | 3%[10 µM]
COc1ccc(S(=O)(=O)N2CCN(c3c(C)cccc3C)CC2)cc1OC | ? | ? | 10%
CC1CCN(CC(O)COC2CCC(C(C)(C)C)CC2)CC1 (configuration not stated) | -18 | 4% | 0%[10 µM]
O=[N+]([O-])c1ccc(Sc2cccc[n+]2[O-])c2nonc12 | · | 1.1µM* | -98%[10 µM]
CN(C)c1cc[n+](Cc2c(Cl)cccc2Cl)cc1 | -12 | 8.9µM* | -39%[10 µM]
Cc1cc(CN2C(=O)c3ccccc3C2=O)cc(N2CCOCC2)c1 | 17 | -18% | 3%[10 µM]
O=c1[nH]c(=O)n(-c2ccc(F)cc2)c2c1C(C(F)(F)F)(C(F)(F)F)N=C(c1ccc(F)cc1)N2 | 36 | 3.2µM* | 14%[10 µM]
CC[C@H](C)[C@H](NC(=O)[C@H](C)NC(=O)[C@H](CC(N)=O)NC(=O)[C@H](CCCCN)NC(=O)[C@H](Cc1ccccc1)NC(=O)[C@H](CC(C)C)NC(=O)[C@@H](NC(=O)[C@@H](NC(=O)[C@H](CC(C)C)NC(=O)[C@@H]1CCCN1C(=O)[C@@H](NC(=O)[C@H](CCC(N)=O)NC(=O)[C@H](CO)NC(=O)[C@H](CCCCN)NC(=O)[C@H](CCC(=O)O)NC(=O)[C@H](CO)NC(=O)[C@@H](NC(=O)[C@H](CCSC)NC(=O)[C@H](Cc1ccccc1)NC(=O)CNC(=O)CNC(=O)[C@@H](N)Cc1ccc(O)cc1)[C@@H](C)O)[C@@H](C)O)C(C)C)[C@@H](C)O)C(=O)N[C@H](C(=O)N[C@@H](CCCCN)C(=O)N[C@@H](CC(N)=O)C(=O)N[C@@H](C)C(=O)N[C@@H](Cc1ccc(O)cc1)C(=O)N[C@@H](CCCCN)C(=O)N[C@@H](CCCCN)C(=O)NCC(=O)N[C@@H](CCC(=O)O)C(=O)O)[C@@H](C)CC | · | · | -13%
O=C(CSc1nnc(Cn2nnc3ccccc32)o1)N(Cc1ccc(F)cc1)c1ccccc1 | ? | 13µM* | 28%[10 µM]
CC12CC3(C)CC(C)(C1)CC(C(=O)NCC(=O)O)(C2)C3 | · | 13% | -29%
Clc1ccc(Cn2c(/C=C/c3ccco3)nc3ccccc32)cc1 | -84* | ? | 2%[10 µM]
C=C1C(C(=O)Nc2ccc(OCC)cc2)C1C(=O)Nc1ccc(OCC)cc1 (configuration not stated) | · | -8% | -47%
Cc1ccc(SCCC(=O)NCc2ccco2)cc1 | 17 | 9% | -13%
COC(=O)C(C(=O)Nc1ccc(OC)cc1)C1CCCCCC1 (configuration not stated) | -81* | -4% | 1%
CC[C@]1(O)C[C@H]2CN(CCc3c([nH]c4ccccc34)[C@](C(=O)OC)(c3cc4c(cc3OC)N(C)[C@@H]3[C@](O)(C(=O)OC)[C@H](OC(C)=O)[C@]5(CC)C=CCN6CC[C@]43[C@@H]65)C2)C1 | · | · | -52%[1.9 µM]
CC1(C)Cc2c(c(=S)nc(-c3ccccc3)n2CCCN2CCOCC2)CO1 | -22 | -14% | -12%[0.074 µM]
COC(=O)CCCC[C@@H]1SC[C@@H](NC(=O)OC)[C@@H]1NC(=O)OC | 1 | -4% | -22%[1.9 µM]
CCCCN(C)CCCNC(=O)/C=C1\Sc2ccccc2NC1=O | · | 3% | -8%
Nc1ccccc1SCC1CSc2nc3ccccc3c(=O)n21 (configuration not stated) | · | 10% | -10%
COc1ccc(NC(=O)C(=S)NC2CCCCC2)cc1 | · | -24% | 13%[10 µM]
COc1ccc(NS(=O)(=O)c2cccs2)cn1 | · | 2% | ·
SMILES | PNC assembly inh | HttQ103 aggreg | HTT ATP protect
O=C(Nn1c(Cc2ccccc2)nc2ccccc2c1=O)c1c(O)c2cccc3c2n(c1=O)CCC3 | · | -30%[9.22 µM] | -34%[10 µM]
O=C(Cc1coc2ccc3ccccc3c12)NCc1ccccc1 | -8 | 0% | -5%
Cn1cc(C=C2C(=O)CC(C)(C)CC2=O)c2ccccc21 | 15 | 0.025µM* | ·
Cc1cc(C)nc(NC(=O)c2ccc(C)c([N+](=O)[O-])c2)n1 | ? | -14% | -4%[10 µM]
Cc1ccc(C)c(NC(=S)NNC(=O)c2csc3c2CCCC3)c1 | -27 | 25µM* | 11%
CCOC(=O)NCc1ccc(CNC(=O)OCC)cc1 | 0 | 8%[9.22 µM] | -6%[10 µM]
COC(=O)c1[nH]c2ccc(F)cc2c1NC(=O)CCN1CCN(Cc2ccc3c(c2)OCO3)CC1 | -12 | -1% | -15%
COc1ccc(Cn2cnc3sccc3c2=O)cc1 | 45 | 9% | -21%
Cc1cc(C)cc(NC(=O)Cn2c(SCc3cc(C)ccc3C)nc3ccncc32)c1 | 47 | -12% | ·
CCN(CC)C(=O)c1cccc2c1C(=O)c1ccccc1-2 | ? | -6% | 21%[10 µM]
O=C(CSc1cccc[n+]1[O-])Nc1ccc(C(F)(F)F)cc1[N+](=O)[O-] | · | 4% | 19%[10 µM]
O=C(c1ccc(S(=O)(=O)c2ccccc2Cl)c([N+](=O)[O-])c1)N1CCCCCC1 | -105* | ? | 2%[10 µM]
COc1ccc(S(=O)(=O)N2CCN(c3ccc(C)cc3C)CC2)cc1OC | -83* | 35µM* | 17%
CCC1CSC(Nc2ccc(C(=O)/C=C/c3ccc(OC)c(OC)c3)cc2)=N1 (configuration not stated) | 52 | ? | 27%[10 µM]
Cc1ccc2ncccc2c1[N+](=O)[O-] | -7 | -13% | 15%[10 µM]
COC(=O)c1ccc2nc(Nc3nc4c(F)cc(F)cc4s3)sc2c1 | -100* | 6.3µM* | ·
COc1ccccc1CNC(=O)COC(=O)c1cc(-c2ccco2)nc2ccccc12 | 20 | 3% | -14%
CCOC(=O)CSc1ncc(-c2ccccc2)nn1 | 49 | 4% | -10%
CCCCOc1nc2ccccc2nc1C(C#N)C(=O)NC1CCCCC1 (configuration not stated) | 13 | -7% | -15%
Cc1ccc(OCc2nnc(NC(=O)c3ccco3)s2)cc1 | ? | -1% | -23%
O=C(Nc1nnc(SCc2c(Cl)cccc2Cl)s1)C1CC(=O)N(c2ccc3c(c2)OCCO3)C1 (configuration not stated) | · | 14% | 1%[10 µM]
COc1ccc(-c2nnc3c4ccccc4c(C)nn23)cc1 | -89* | 25% | -20%
CCOC(=O)Cc1cc(=O)n2[nH]c(C)c(-c3ccccc3)c2n1 | 45 | 3% | 32%
CCN(CC)S(=O)(=O)c1cc(C(=O)Oc2ccccc2OC)ccc1OC | 14 | 13% | 0%
Fc1ccc(CSc2nnc(-c3ccncc3)o2)cc1 | · | ? | -12%
SMILES | PNC assembly inh | HttQ103 aggreg | HTT ATP protect
Cc1ccc(C2(C)NC(=O)N(CC(=O)Nc3cc(S(=O)(=O)N4CCOCC4)ccc3C)C2=O)cc1 (configuration not stated) | -115* | 6% | ·
CC12CCC(c3c(C(=O)O)nn(-c4ccccc4)c31)C2(C)C (configuration not stated) | -127* | -9% | -13%
O=C(NCc1ccccc1C(F)(F)F)C12CN(Cc3ccccc3)CC1C(c1ccc([N+](=O)[O-])cc1)=NO2 (configuration not stated) | -119* | 12% | -10%[10 µM]
COc1ccc(C(=O)N2CCC3(CCN(Cc4ccc(C#N)cc4)CC3)CC2)cc1 | · | · | -1%
O=c1[nH]c2ccccc2n1CCCSCCCn1c(=O)[nH]c2ccccc21 | ? | 11µM* | -27%[0.074 µM]
CC(C)Cn1c2c(c(O)c(C(=O)Nc3ccc(F)cc3)c1=O)CCCC2 | 17 | -19% | 7%[0.074 µM]
COc1ccc(NC(=O)N2CC3(CCN(S(=O)(=O)c4ccccc4)CC3)C2)cc1 | · | · | -51%
CN1/C(=C\C(=O)C[n+]2cccc(C(N)=O)c2)C(C)(C)c2ccccc21 | · | -13% | -52%[10 µM]
CCC(NC(=O)CCc1ccccc1)c1ccccc1 (configuration not stated) | · | 11% | -22%
